In PubChem BioAssay (NCI):
This is part of a sample that, as a whole, favours compounds with a hit. Of some 83,000 tested, about 20% had one in any assay.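 Values shown are percent growth following 48 h exposure of cells in 96-well plates to a single concentration of compound; below 10 was considered active.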 Active and inactive are the calls of the source.

Tests used:
Experiment in all cases: NCI-60 one-dose screen, 48 h (100 = growth as untreated, 0 = no growth, -100 = all killed)
[1] = system: 786-0 renal; settings: 10 µM unless noted
[2] = system: DU-145 prostate; settings: 10 µM unless noted
[3] = system: MDA-MB-231 breast; settings: 10 µM unless noted
[4] = system: SF-268 CNS; settings: 10 µM unless noted
[5] = system: SF-539 CNS; settings: 10 µM unless noted
[6] = system: UACC-257 melanoma; settings: 10 µM unless noted
[7] = system: HCT-15 colon; settings: 10 µM
[8] = system: SNB-19 CNS; settings: 10 µM unless noted
[9] = system: PC-3 prostate; settings: 10 µM unless noted
[10] = system: UACC-62 melanoma; settings: 10 µM unless noted
[11] = system: LOX IMVI melanoma; settings: 10 µM unless noted
[12] = system: SK-MEL-28 melanoma; settings: 10 µM unless noted
[13] = system: SN12C renal; settings: 10 µM unless noted
[14] = system: MOLT-4 leukemia; settings: 10 µM
[15] = system: OVCAR-8 ovarian; settings: 10 µM unless noted
[16] = system: OVCAR-3 ovarian; settings: 10 µM unless noted
[17] = system: MDA-MB-435 melanoma; settings: 10 µM unless noted
[18] = system: SW-620 colon; settings: 10 µM unless noted
[19] = system: MCF7 breast; settings: 10 µM unless noted
[20] = system: KM12 colon; settings: 10 µM unless noted

Measured: growth

CC[C@]12C=CCN3CC[C@@]4(c5ccc(OC)cc5N(C)[C@H]4[C@@](O)(C(=O)OC)[C@@H]1OC(=O)CCCN1CCN(CCCC(=O)O[C@@H]4[C@]5(CC)C=CCN6CC[C@@]7(c8ccc(OC)cc8N(C)[C@H]7[C@@]4(O)C(=O)OC)[C@@H]65)CC1)[C@@H]32
active: [1] -81.9% | [2] -90.6% | [3] -89.6% | [4] -82.6% | [5] -95.5% | [6] -87.6% | [7] -74.3% | [8] -93.9% | [9] -80.3% | [10] -87.7% | [11] -89.1% | [12] -91.6% | [13] -81.4% | [14] -62.9% | [15] -71.1% | [16] -85.2% | [17] -89.3% | [18] -81.9% | [19] -83.8% | [20] -73.9%

CC1([N+](=O)[O-])COP(=O)(Nc2ccc(F)cc2)OC1 (centres undefined)
inactive: [1] 102% | [2] 106% | [3] 118% | [4] 99.7% | [5] 103% | [6] 101% | [7] 104% | [8] 107% | [9] 95.5% | [10] 109% | [11] 84.2% | [12] 116% | [13] 111% | [14] 83% | [15] 101% | [16] 104% | [17] 110% | [18] 102% | [19] 100% | [20] 95.8%

O=C(CCc1ccco1)NC1CCN(CC2(c3ccc(Cl)cc3)CCC2)CC1
active: [3] -6.18% | [6] -4.36% | [9] 1.34% | [13] 5.58% | [14] -11.7% | [17] 4.28% | [19] 2.88% | [20] 1.4%
inactive: [1] 20.4% | [2] 24% | [4] 22.1% | [5] 34.5% | [7] 18.7% | [8] 15% | [10] 17% | [12] 30.1% | [15] 12.2% | [16] 13.9% | [18] 14.7%

COc1cc(CNCCc2ccc(Cl)cc2)cc(OC)c1O
active: [17] -4.7%
inactive: [1] 78.3% | [2] 91% | [3] 72.2% | [4] 73% | [5] 68.7% | [6] 90.2% | [7] 54.8% | [8] 75.6% | [9] 52.9% | [10] 61.2% | [11] 70.7% | [12] 69.9% | [13] 75.5% | [14] 37.3% | [15] 66.3% | [16] 61% | [18] 64.1% | [19] 63.7% | [20] 65.7%

CC(=O)O[C@H]1CC[C@H]2[C@@H]3CC[C@H]4CC=C(C)C[C@]4(C)[C@H]3CC[C@]12C
inactive: [1] 100% | [2] 106% | [3] 109% | [4] 100% | [5] 96.2% | [6] 111% | [7] 98.6% | [8] 101% | [9] 99.3% | [10] 98.5% | [11] 102% | [12] 112% | [13] 101% | [14] 94% | [15] 102% | [16] 102% | [17] 106% | [18] 109% | [19] 100% | [20] 103%

N#CC1c2ccccc2C=CN1C(=O)c1ccc(N(CCCl)CCCl)cc1 (centres undefined)
inactive: [1] 107% | [2] 111% | [3] 92.9% | [4] 95.9% | [5] 101% | [6] 81.5% | [7] 81.4% | [8] 82.4% | [9] 81.1% | [10] 71.7% | [11] 90.4% | [12] 94.6% | [13] 75.5% | [14] 72.2% | [15] 85.7% | [16] 88.6% | [17] 79.4% | [18] 105% | [19] 83.5% | [20] 98%
